Target: AgAbp1
Assay: SPOT peptide array binding signal intensity (averaged, normalized) (arbitrary units (background-subtracted, floor 0; scale differs between SH3 domains)); higher = stronger binding of the SH3 domain to the peptide
Procedure, shortened: (§1)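 GST-SH3 fusions from four yeast species, purified on glutathione Sepharose, were incubated at 10 μg/ml overnight at 4°C on membranes of synthetic 15-mer peptides in which cysteines were replaced with serines. Binding signal is the normalized, background-subtracted spot intensity averaged over replicates, in domain-specific arbitrary units.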

Row | Binder | SPOT peptide array binding signal intensity
1 | RRSKSLPTTPGIRSG | 744

Target: AgBbc1
Assay: as above
Procedure, shortened: as §1

Row | Binder | SPOT peptide array binding signal intensity
2 | RRSKSLPTTPGIRSG | 104

Target: AgBem1-D1
Assay: as above
Procedure, shortened: as §1

Row | Binder | SPOT peptide array binding signal intensity
3 | RRSKSLPTTPGIRSG | 348

Target: AgBzz1-D1
Assay: as above
Procedure, shortened: as §1

Row | Binder | SPOT peptide array binding signal intensity
4 | RRSKSLPTTPGIRSG | 45

Target: AgBzz1-D2
Assay: as above
Procedure, shortened: as §1

Row | Binder | SPOT peptide array binding signal intensity
5 | RRSKSLPTTPGIRSG | 43

Target: AgCyk3
Assay: as above
Procedure, shortened: as §1

Row | Binder | SPOT peptide array binding signal intensity
6 | RRSKSLPTTPGIRSG | 4

Target: AgFus1
Assay: as above
Procedure, shortened: as §1

Row | Binder | SPOT peptide array binding signal intensity
7 | RRSKSLPTTPGIRSG | 120

Target: AgHof1
Assay: as above
Procedure, shortened: as §1

Row | Binder | SPOT peptide array binding signal intensity
8 | RRSKSLPTTPGIRSG | 158

Target: AgHse1
Assay: as above
Procedure, shortened: as §1

Row | Binder | SPOT peptide array binding signal intensity
9 | RRSKSLPTTPGIRSG | 816

Target: AgLsb1
Assay: as above
Procedure, shortened: as §1

Row | Binder | SPOT peptide array binding signal intensity
10 | RRSKSLPTTPGIRSG | 50.8

Target: AgLsb4
Assay: as above
Procedure, shortened: as §1

Row | Binder | SPOT peptide array binding signal intensity
11 | RRSKSLPTTPGIRSG | 128

Target: AgMyo5
Assay: as above
Procedure, shortened: as §1

Row | Binder | SPOT peptide array binding signal intensity
12 | RRSKSLPTTPGIRSG | ≤ 0

Target: AgNbp2
Assay: as above
Procedure, shortened: as §1

Row | Binder | SPOT peptide array binding signal intensity
13 | RRSKSLPTTPGIRSG | 213

Target: AgRvs167
Assay: as above
Procedure, shortened: as §1

Row | Binder | SPOT peptide array binding signal intensity
14 | RRSKSLPTTPGIRSG | 2.33

Target: AgSho1
Assay: as above
Procedure, shortened: as §1

Row | Binder | SPOT peptide array binding signal intensity
15 | RRSKSLPTTPGIRSG | 4520

Target: AgSla1-D1-D2
Assay: as above
Procedure, shortened: as §1

Row | Binder | SPOT peptide array binding signal intensity
16 | RRSKSLPTTPGIRSG | 469

Target: AgSla1-D3
Assay: as above
Procedure, shortened: as §1

Row | Binder | SPOT peptide array binding signal intensity
17 | RRSKSLPTTPGIRSG | 1.75

Target: CaAbp1-D1
Assay: as above
Procedure, shortened: as §1

Row | Binder | SPOT peptide array binding signal intensity
18 | RRSKSLPTTPGIRSG | 1220

Target: CaAbp1-D2
Assay: as above
Procedure, shortened: as §1

Row | Binder | SPOT peptide array binding signal intensity
19 | RRSKSLPTTPGIRSG | 1180

Target: CaBbc1
Assay: as above
Procedure, shortened: as §1

Row | Binder | SPOT peptide array binding signal intensity
20 | RRSKSLPTTPGIRSG | 216

Target: CaBem1-D1
Assay: as above
Procedure, shortened: as §1

Row | Binder | SPOT peptide array binding signal intensity
21 | RRSKSLPTTPGIRSG | 54

Target: CaBzz1-D1
Assay: as above
Procedure, shortened: as §1

Row | Binder | SPOT peptide array binding signal intensity
22 | RRSKSLPTTPGIRSG | 292

Target: CaBzz1-D2
Assay: as above
Procedure, shortened: as §1

Row | Binder | SPOT peptide array binding signal intensity
23 | RRSKSLPTTPGIRSG | 115

Target: CaCyk3
Assay: as above
Procedure, shortened: as §1

Row | Binder | SPOT peptide array binding signal intensity
24 | RRSKSLPTTPGIRSG | 17

Target: CaFus1
Assay: as above
Procedure, shortened: as §1

Row | Binder | SPOT peptide array binding signal intensity
25 | RRSKSLPTTPGIRSG | 450

Target: CaHof1
Assay: as above
Procedure, shortened: as §1

Row | Binder | SPOT peptide array binding signal intensity
26 | RRSKSLPTTPGIRSG | ≤ 0

Target: CaHse1
Assay: as above
Procedure, shortened: as §1

Row | Binder | SPOT peptide array binding signal intensity
27 | RRSKSLPTTPGIRSG | 31.5

Target: CaLsb1
Assay: as above
Procedure, shortened: as §1

Row | Binder | SPOT peptide array binding signal intensity
28 | RRSKSLPTTPGIRSG | 3.5

Target: CaLsb4
Assay: as above
Procedure, shortened: as §1

Row | Binder | SPOT peptide array binding signal intensity
29 | RRSKSLPTTPGIRSG | 276

Target: CaMyo5
Assay: as above
Procedure, shortened: as §1

Row | Binder | SPOT peptide array binding signal intensity
30 | RRSKSLPTTPGIRSG | 7.5

Target: CaNbp2
Assay: as above
Procedure, shortened: as §1

Row | Binder | SPOT peptide array binding signal intensity
31 | RRSKSLPTTPGIRSG | 430

Target: CaRvs167
Assay: as above
Procedure, shortened: as §1

Row | Binder | SPOT peptide array binding signal intensity
32 | RRSKSLPTTPGIRSG | 15.2

Target: CaRvs167-3
Assay: as above
Procedure, shortened: as §1

Row | Binder | SPOT peptide array binding signal intensity
33 | RRSKSLPTTPGIRSG | 55.5

Target: CaSho1
Assay: as above
Procedure, shortened: as §1

Row | Binder | SPOT peptide array binding signal intensity
34 | RRSKSLPTTPGIRSG | 1030

Target: CaSla1-D1-D2
Assay: as above
Procedure, shortened: as §1

Row | Binder | SPOT peptide array binding signal intensity
35 | RRSKSLPTTPGIRSG | 2240

Target: CaSla1-D3
Assay: as above
Procedure, shortened: as §1

Row | Binder | SPOT peptide array binding signal intensity
36 | RRSKSLPTTPGIRSG | ≤ 0

Target: ScAbp1
Assay: as above
Procedure, shortened: as §1

Row | Binder | SPOT peptide array binding signal intensity
37 | RRSKSLPTTPGIRSG | 261

Target: ScBbc1
Assay: as above
Procedure, shortened: as §1

Row | Binder | SPOT peptide array binding signal intensity
38 | RRSKSLPTTPGIRSG | 19.2

Target: ScBem1-D1
Assay: as above
Procedure, shortened: as §1

Row | Binder | SPOT peptide array binding signal intensity
39 | RRSKSLPTTPGIRSG | 54

Target: ScBzz1-D1
Assay: as above
Procedure, shortened: as §1

Row | Binder | SPOT peptide array binding signal intensity
40 | RRSKSLPTTPGIRSG | 25

Target: ScBzz1-D2
Assay: as above
Procedure, shortened: as §1

Row | Binder | SPOT peptide array binding signal intensity
41 | RRSKSLPTTPGIRSG | 27

Target: ScCyk3
Assay: as above
Procedure, shortened: as §1

Row | Binder | SPOT peptide array binding signal intensity
42 | RRSKSLPTTPGIRSG | 96

Target: ScFus1
Assay: as above
Procedure, shortened: as §1

Row | Binder | SPOT peptide array binding signal intensity
43 | RRSKSLPTTPGIRSG | 163

Target: ScHof1
Assay: as above
Procedure, shortened: as §1

Row | Binder | SPOT peptide array binding signal intensity
44 | RRSKSLPTTPGIRSG | 1.25

Target: ScHse1
Assay: as above
Procedure, shortened: as §1

Row | Binder | SPOT peptide array binding signal intensity
45 | RRSKSLPTTPGIRSG | 1360

Target: ScLsb1
Assay: as above
Procedure, shortened: as §1

Row | Binder | SPOT peptide array binding signal intensity
46 | RRSKSLPTTPGIRSG | 77

Target: ScLsb2
Assay: as above
Procedure, shortened: as §1

Row | Binder | SPOT peptide array binding signal intensity
47 | RRSKSLPTTPGIRSG | 6

Target: ScLsb3
Assay: as above
Procedure, shortened: as §1

Row | Binder | SPOT peptide array binding signal intensity
48 | RRSKSLPTTPGIRSG | 444

Target: ScLsb4
Assay: as above
Procedure, shortened: as §1

Row | Binder | SPOT peptide array binding signal intensity
49 | RRSKSLPTTPGIRSG | 21

Target: ScMyo3
Assay: as above
Procedure, shortened: as §1

Row | Binder | SPOT peptide array binding signal intensity
50 | RRSKSLPTTPGIRSG | 6.5

Target: ScMyo5
Assay: as above
Procedure, shortened: as §1

Row | Binder | SPOT peptide array binding signal intensity
51 | RRSKSLPTTPGIRSG | ≤ 0

Target: ScNbp2
Assay: as above
Procedure, shortened: as §1

Row | Binder | SPOT peptide array binding signal intensity
52 | RRSKSLPTTPGIRSG | 203

Target: ScPex13
Assay: as above
Procedure, shortened: as §1

Row | Binder | SPOT peptide array binding signal intensity
53 | RRSKSLPTTPGIRSG | 23.2

Target: ScRvs167
Assay: as above
Procedure, shortened: as §1

Row | Binder | SPOT peptide array binding signal intensity
54 | RRSKSLPTTPGIRSG | 18.7

Target: ScSho1
Assay: as above
Procedure, shortened: as §1

Row | Binder | SPOT peptide array binding signal intensity
55 | RRSKSLPTTPGIRSG | 5840

Target: ScSla1-D1-D2
Assay: as above
Procedure, shortened: as §1

Row | Binder | SPOT peptide array binding signal intensity
56 | RRSKSLPTTPGIRSG | 4460

Target: ScSla1-D3
Assay: as above
Procedure, shortened: as §1

Row | Binder | SPOT peptide array binding signal intensity
57 | RRSKSLPTTPGIRSG | 70.5

Target: SpAbp1-D1
Assay: as above
Procedure, shortened: as §1

Row | Binder | SPOT peptide array binding signal intensity
58 | RRSKSLPTTPGIRSG | 2040

Target: SpBbc1
Assay: as above
Procedure, shortened: as §1

Row | Binder | SPOT peptide array binding signal intensity
59 | RRSKSLPTTPGIRSG | 6.5

Target: SpBzz1-D1
Assay: as above
Procedure, shortened: as §1

Row | Binder | SPOT peptide array binding signal intensity
60 | RRSKSLPTTPGIRSG | 226

Target: SpBzz1-D2
Assay: as above
Procedure, shortened: as §1

Row | Binder | SPOT peptide array binding signal intensity
61 | RRSKSLPTTPGIRSG | 0.5

Target: SpCyk3
Assay: as above
Procedure, shortened: as §1

Row | Binder | SPOT peptide array binding signal intensity
62 | RRSKSLPTTPGIRSG | 5

Target: SpHof1
Assay: as above
Procedure, shortened: as §1

Row | Binder | SPOT peptide array binding signal intensity
63 | RRSKSLPTTPGIRSG | 2630

Target: SpHof1-2
Assay: as above
Procedure, shortened: as §1

Row | Binder | SPOT peptide array binding signal intensity
64 | RRSKSLPTTPGIRSG | 3020

Target: SpHof1-3
Assay: as above
Procedure, shortened: as §1

Row | Binder | SPOT peptide array binding signal intensity
65 | RRSKSLPTTPGIRSG | 1440

Target: SpHse1
Assay: as above
Procedure, shortened: as §1

Row | Binder | SPOT peptide array binding signal intensity
66 | RRSKSLPTTPGIRSG | 356

Target: SpLsb1
Assay: as above
Procedure, shortened: as §1

Row | Binder | SPOT peptide array binding signal intensity
67 | RRSKSLPTTPGIRSG | 0.5

Target: SpLsb4
Assay: as above
Procedure, shortened: as §1

Row | Binder | SPOT peptide array binding signal intensity
68 | RRSKSLPTTPGIRSG | 574

Target: SpMyo1
Assay: as above
Procedure, shortened: as §1

Row | Binder | SPOT peptide array binding signal intensity
69 | RRSKSLPTTPGIRSG | 15.2

Target: SpNbp2
Assay: as above
Procedure, shortened: as §1

Row | Binder | SPOT peptide array binding signal intensity
70 | RRSKSLPTTPGIRSG | 506

Target: SpPex13
Assay: as above
Procedure, shortened: as §1

Row | Binder | SPOT peptide array binding signal intensity
71 | RRSKSLPTTPGIRSG | 8.5

Target: SpRvs167
Assay: as above
Procedure, shortened: as §1

Row | Binder | SPOT peptide array binding signal intensity
72 | RRSKSLPTTPGIRSG | 72.5

Target: SpSla1-D1-D2
Assay: as above
Procedure, shortened: as §1

Row | Binder | SPOT peptide array binding signal intensity
73 | RRSKSLPTTPGIRSG | 1620

Target: SpSla1-D3
Assay: as above
Procedure, shortened: as §1

Row | Binder | SPOT peptide array binding signal intensity
74 | RRSKSLPTTPGIRSG | 15

— the supplement of paper PMC4466140
